Source: PubChem BioAssay (EPA / NIEHS)
“And” between values parts separate entries of the source, which are not always exact repeats. Identical values can stand only once. The source made the active and inactive calls. Rule for the calls: active = hit-call score of the fitted dose curve at least 0.9, where 1 is the maximum; inactive = score below 0.9.

Legend:
[1] = read-out: Monokine induced gamma interferon (MIG), CXCL9 (gene 4283); experiment: BSK_hDFCGF_MIG: BioMAP Diversity Plus: hDFCGF Assay for Monokine induced gamma interferon (MIG) Biomarker Activity (AID 2283063); conditions: primary human foreskin fibroblasts; actives raise or lower the signal
In short: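 Chemicals were added to primary human foreskin fibroblast cultures, which were sampled 24 h later. MIG levels were then quantified by ELISA and responses fitted in both directions relative to DMSO.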

[2] = read-out: Matrix Metallopeptidase 1 (MMP1), MMP1 (gene 4312); experiment: BSK_hDFCGF_MMP1: BioMAP Diversity Plus: hDFCGF Assay for Matrix Metallopeptidase 1 (MMP1) Biomarker Activity (AID 2283064); conditions: primary human foreskin fibroblasts; actives raise or lower the signal
In short: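 Primary human foreskin fibroblasts exposed to chemicals for 24 h; MMP1 measured by ELISA. Cytotoxicity tracked by SRB staining in parallel cultures; bidirectional fit relative to DMSO.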

[3] = read-out: Plasminogen activator inhibitor-1 (PAI1), SERPINE1 (gene 5054); experiment: BSK_hDFCGF_PAI1: BioMAP Diversity Plus: hDFCGF Assay for Plasminogen activator inhibitor-1 (PAI1) Biomarker Activity (AID 2283066); conditions: primary human foreskin fibroblasts; actives raise or lower the signal
In short: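 Human foreskin fibroblast primary cells, 24 h chemical exposure; PAI-1 measured by ELISA. Bidirectional fitting relative to DMSO; parallel cultures stained with SRB for total protein to flag overt cytotoxicity.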

[4] = read-out: Interferon-gamma inducible Protein 10 (IP10), CXCL10 (gene 3627); experiment: BSK_KF3CT_IP10: BioMAP Diversity Plus: KF3CT Assay for Interferon-gamma inducible Protein 10 (IP10) Biomarker Activity (AID 2283068); conditions: primary human keratinocytes with fibroblasts; actives raise or lower the signal
In short: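 ELISA read-out of IP-10 after 24 h chemical dosing of human skin primary co-culture (keratinocytes, foreskin fibroblasts). Gain or loss of signal relative to DMSO, bidirectional curve fit.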

[5] = BSK_KF3CT_SRB: Viability Assessment in the BioMAP Diversity Plus: KF3CT Assay (AID 2283069); conditions: primary human keratinocytes with fibroblasts;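 note: total protein by sulforhodamine B staining as a cytotoxicity measure; read 24 h after compound addition; fitted for both signal gain and loss against DMSO baseline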
In short: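 Human keratinocyte and foreskin fibroblast co-culture exposed to chemical for 24 h. Total protein measured in parallel cultures by 0.1% sulforhodamine B staining after 10% TCA fixation, read at 560 nm; bidirectional fit relative to DMSO.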

[6] = read-out: Interleukin-1 alpha (IL1a), IL1A (gene 3552); experiment: BSK_KF3CT_IL1a: BioMAP Diversity Plus: KF3CT Assay for Interleukin-1 alpha (IL1a) Biomarker Activity (AID 2283070); conditions: primary human keratinocytes with fibroblasts; actives raise or lower the signal
In short: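 Primary human keratinocyte plus foreskin fibroblast co-culture, dosed and measured at 24 h in 96-well plates. IL-1a level quantified by ELISA; bidirectional fit relative to DMSO.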

[7] = read-out: TIMP metallopeptidase inhibitor 2 (TIMP2), TIMP2 (gene 7077); experiment: BSK_KF3CT_TIMP2: BioMAP Diversity Plus: KF3CT Assay for TIMP metallopeptidase inhibitor 2 (TIMP2) Biomarker Activity (AID 2283071); conditions: primary human keratinocytes with fibroblasts; actives raise or lower the signal
In short: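 Co-culture of human primary keratinocytes and foreskin fibroblasts, measured 24 h after chemical dosing. TIMP-2 quantified by ELISA and fitted in both directions relative to DMSO. Cytotoxicity checked in parallel cultures by SRB total-protein staining.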

[8] = read-out: Matrix Metallopeptidase 9 (MMP9), MMP9 (gene 4318); experiment: BSK_KF3CT_MMP9: BioMAP Diversity Plus: KF3CT Assay for Matrix Metallopeptidase 9 (MMP9) Biomarker Activity (AID 2283074); conditions: primary human keratinocytes with fibroblasts; actives raise or lower the signal
In short: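 Human keratinocyte and foreskin fibroblast co-culture exposed to chemicals for 24 h; MMP9 biomarker measured by ELISA, bidirectional fitting relative to DMSO; cytotoxicity tracked by SRB total protein staining in parallel cultures.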

[9] = read-out: urokinase plasminogen activator (uPA), PLAU (gene 5328); experiment: BSK_KF3CT_uPA: BioMAP Diversity Plus: KF3CT Assay for urokinase plasminogen activator (uPA) Biomarker Activity (AID 2283075); conditions: primary human keratinocytes with fibroblasts; actives raise or lower the signal
In short: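 Primary human keratinocyte/foreskin fibroblast co-culture exposed to chemical; uPA measured by ELISA at 24 h. Bidirectional fit versus DMSO, with parallel SRB total-protein staining for cytotoxicity.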

[10] = BSK_LPS_SRB: Viability Assessment in the BioMAP Diversity Plus: LPS Assay (AID 2283079); conditions: primary human HUVEC with PBMC;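 note: total protein by sulforhodamine B absorbance as a cytotoxicity measure; measured one day after compound addition; fitted in both directions against DMSO so loss or gain of signal counts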
In short: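 Readout is SRB absorbance at 560 nm (0.1% stain, TCA-fixed parallel cultures) as a total-protein cytotoxicity measure. Cells: primary human umbilical vein endothelium plus peripheral blood mononuclear cells, 24 h after chemical exposure; DMSO served as baseline.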

[11] = read-out: Tumor necrosis factor (Homo sapiens) (UniProt P01375); experiment: BSK_LPS_TNFa: BioMAP Diversity Plus: LPS Assay for Tumour Necrosis Factor alpha (TNFa) Biomarker Activity (AID 2283085); conditions: primary human HUVEC with PBMC; actives raise or lower the signal
In short: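 Human umbilical vein endothelial cells co-cultured with PBMC and stimulated with LPS. TNFa was measured by ELISA 24 h after chemical dosing, fitted bidirectionally relative to DMSO.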

[12] = read-out: Vascular cell adhesion molecule 1 (VCAM1), VCAM1 (gene 7412); experiment: BSK_LPS_VCAM1: BioMAP Diversity Plus: LPS Assay for Vascular cell adhesion molecule 1 (VCAM1) Biomarker Activity (AID 2283086); conditions: primary human HUVEC with PBMC; actives raise or lower the signal
In short: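 Human umbilical vein endothelial cells co-cultured with PBMC and stimulated with LPS; VCAM-1 measured by ELISA 24 h after dosing. Bidirectional curve fitting against DMSO baseline; cytotoxicity tracked in parallel by SRB total-protein staining.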

CD38, CD38 (gene 952) = experiment: BSK_SAg_CD38: BioMAP Diversity Plus: SAg Assay for CD38 Biomarker Activity (AID 2283087); conditions: primary human HUVEC with PBMC; actives raise or lower the signal
In short: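 Human HUVEC plus PBMC co-culture stimulated with superantigen; CD38 measured by ELISA 24 h after chemical dosing. Fluorescence read-out, bidirectional fit against DMSO; cytotoxicity tracked in parallel by SRB and Alamar Blue.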

[13] = read-out: Monocyte Chemoattractant Protein-1 (MCP1), CCL2 (gene 6347); experiment: BSK_SAg_MCP1: BioMAP Diversity Plus: SAg Assay for Monocyte Chemoattractant Protein-1 (MCP1) Biomarker Activity (AID 2283090); conditions: primary human HUVEC with PBMC; actives raise or lower the signal
In short: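 MCP-1 levels in the endothelial–PBMC SAg co-culture were quantified by ELISA at 24 h post-dosing; both increases and decreases versus DMSO scored. Cytotoxicity monitored by SRB total protein in parallel cultures.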

[14] = read-out: E-selectin (Homo sapiens) (UniProt P16581); experiment: BSK_SAg_Eselectin: BioMAP Diversity Plus: SAg Assay for Eselectin Biomarker Activity (AID 2283091); conditions: primary human HUVEC with PBMC; actives raise or lower the signal
In short: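 Co-culture: HUVEC + PBMC. Dose compound; 24 h. ELISA for E-selectin. Bidirectional fit vs DMSO.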

[15] = read-out: Monokine induced gamma interferon (MIG), CXCL9 (gene 4283); experiment: BSK_SAg_MIG: BioMAP Diversity Plus: SAg Assay for Monokine induced gamma interferon (MIG) Biomarker Activity (AID 2283092); conditions: primary human HUVEC with PBMC; actives raise or lower the signal
In short: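 Endothelial cells and PBMC were co-cultured, exposed to test chemicals, and sampled 24 h later. MIG was measured by ELISA, and responses were fitted in both directions relative to DMSO.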

[16] = read-out: Interleukin-8 (IL8), CXCL8 (gene 3576); experiment: BSK_SAg_IL8: BioMAP Diversity Plus: SAg Assay for Interleukin-8 (IL8) Biomarker Activity (AID 2283094); conditions: primary human HUVEC with PBMC; actives raise or lower the signal
In short: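 Human umbilical vein endothelial cells co-cultured with PBMC, stimulated with superantigen; IL-8 measured by ELISA 24 h after chemical dosing. Bidirectional fitting versus DMSO; SRB staining in parallel cultures tracks cytotoxicity.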

[17] = BSK_SAg_Proliferation: Cell Proliferation Assessment in the BioMAP Diversity Plus: SAg Assay (AID 2283095); conditions: primary human HUVEC with PBMC
In short: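 Human umbilical vein endothelial cells co-cultured with PBMC; sulforhodamine B total-protein staining (0.1% SRB after 10% TCA fixation, absorbance 560 nm) at 96 h in sub-confluent culture. Fitted bidirectionally against DMSO.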

[18] = ATG_GLI_CIS: Attagene CIS-FACTORIAL HepG2 Assay for human Zinc Finger Protein GLI1 (AID 2282945); conditions: HepG2, Attagene cis-factorial reporter mRNA, GLI element; actives raise or lower the signal
In short: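 Transiently transfected HepG2 cells report endogenous transcription factor activity via cis-element-driven reporter units. After 24 h compound exposure, reporter mRNA was measured by RT-PCR with capillary electrophoresis; bidirectional fitting against DMSO baseline.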

[19] = molecular target: Heat shock factor protein 1 (Homo sapiens) (UniProt Q00613); experiment: ATG_HSE_CIS: Attagene CIS-FACTORIAL HepG2 Assay for human Heat Shock Transcription Factor 1 (HSE) (AID 2282953); conditions: HepG2 HSE cis-reporter, Attagene RNA transcription; actives raise or lower the signal
In short: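 Endogenous transcription factor activity captured via cis-promoter reporter units transfected into HepG2; treatment lasted 24 h. Fluorescence intensity of reporter fragments analysed with bidirectional curve fitting, DMSO baseline.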

Measured: AC50

Sequence of Tumor necrosis factor (Homo sapiens) (P01375 whole entry, looked up): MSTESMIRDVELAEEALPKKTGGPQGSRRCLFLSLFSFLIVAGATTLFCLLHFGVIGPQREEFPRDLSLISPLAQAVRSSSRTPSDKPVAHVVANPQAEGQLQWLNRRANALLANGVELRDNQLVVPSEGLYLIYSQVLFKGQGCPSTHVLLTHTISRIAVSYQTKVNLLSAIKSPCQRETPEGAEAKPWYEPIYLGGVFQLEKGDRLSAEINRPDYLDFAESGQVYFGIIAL
Sequence of E-selectin (Homo sapiens) (P16581 whole entry, looked up): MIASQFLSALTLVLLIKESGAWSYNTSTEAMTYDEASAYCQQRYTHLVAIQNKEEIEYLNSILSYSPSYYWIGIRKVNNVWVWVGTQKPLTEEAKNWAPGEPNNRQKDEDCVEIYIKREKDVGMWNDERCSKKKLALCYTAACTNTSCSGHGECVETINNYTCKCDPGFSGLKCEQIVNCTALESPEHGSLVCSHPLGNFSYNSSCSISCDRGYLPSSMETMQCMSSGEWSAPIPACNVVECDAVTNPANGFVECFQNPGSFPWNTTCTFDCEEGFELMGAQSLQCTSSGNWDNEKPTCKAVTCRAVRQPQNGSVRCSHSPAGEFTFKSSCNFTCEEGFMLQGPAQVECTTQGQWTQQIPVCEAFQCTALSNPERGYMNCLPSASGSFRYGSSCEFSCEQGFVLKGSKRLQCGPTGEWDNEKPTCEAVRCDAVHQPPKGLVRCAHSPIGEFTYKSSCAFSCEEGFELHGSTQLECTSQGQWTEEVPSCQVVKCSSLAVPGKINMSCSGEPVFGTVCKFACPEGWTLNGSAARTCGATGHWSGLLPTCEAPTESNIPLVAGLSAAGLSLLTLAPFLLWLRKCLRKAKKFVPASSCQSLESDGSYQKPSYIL
Sequence of Heat shock factor protein 1 (Homo sapiens) (Q00613 whole entry, looked up, the tested form may be a part): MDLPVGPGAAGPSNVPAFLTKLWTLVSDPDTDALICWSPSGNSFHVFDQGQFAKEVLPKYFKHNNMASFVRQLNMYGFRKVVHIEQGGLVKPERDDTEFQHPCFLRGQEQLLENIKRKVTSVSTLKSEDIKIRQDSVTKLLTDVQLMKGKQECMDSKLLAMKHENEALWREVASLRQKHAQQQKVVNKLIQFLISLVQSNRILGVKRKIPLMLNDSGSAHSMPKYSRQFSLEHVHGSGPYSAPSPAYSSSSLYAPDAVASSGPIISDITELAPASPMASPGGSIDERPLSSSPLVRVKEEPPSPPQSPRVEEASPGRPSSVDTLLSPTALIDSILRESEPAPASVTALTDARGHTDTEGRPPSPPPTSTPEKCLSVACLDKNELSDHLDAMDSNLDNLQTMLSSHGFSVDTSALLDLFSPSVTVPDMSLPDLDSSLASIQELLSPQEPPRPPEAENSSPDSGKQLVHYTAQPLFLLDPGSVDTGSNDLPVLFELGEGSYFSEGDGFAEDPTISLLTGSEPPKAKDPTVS

Cc1c(C(N)=O)cc([N+](=O)[O-])cc1[N+](=O)[O-]
not listed: [18] | [19]
inactive: all other assays above

CCCCCCOC(=O)CCCCCCCC(=O)OCCCCCC
inactive: [18] | [19]

COc1ccccc1OCC(O)CO (configuration not stated)
inactive: [18]

COc1ccc(C(=O)c2ccccc2O)c(O)c1
active: [16] 29.5 µM and 24.6 µM
not listed: [18] | [19]
inactive: all other assays above

C1CN(CCOCCN2CCOCC2)CCO1
not listed: [18] | [19]
inactive: all other assays above

Oc1ccc(Oc2ccccc2)cc1
inactive: [18] | [19]

CCC[Si](OC(C)=O)(OC(C)=O)OC(C)=O
not listed: [18] | [19]
inactive: all other assays above
